# In ChEMBL document CHEMBL3988442, “University of Dundee, Small-Polar-MMV Screening Library” (2021):
# Among all 66,000 compounds or so, about 960 (1.5%) showed an effect of 50% or more. What follows is part of a selection rich in strong results, with near analogues and random picks from the rest.
# Test system: Trypanosoma brucei
# Test: Trypanosoma brucei 72 hour study
# Assay type: functional, organism-based
# Design: scale not given: in the data most compounds retested in dose-response had high values
smiles,measurement,setting,value
COc1cc(-c2nc3c([nH]2)CCCNC3=O)cc(OC)c1OC,Percent Effect,"30 µM, 30.03 µM",-56.65%
COc1ncc(CN(CCCN2CCOCC2)Cc2ccc(C)o2)cn1.O=C(O)CC(O)(CC(=O)O)C(=O)O,Percent Effect,"30.3 µM, […]",-12.51%
O=C(NCCN1CCCCC1)c1nc(-c2ccc3cc[nH]c3c2)no1,Percent Effect,"30 µM, 30.03 µM",29.87%
Cc1ccc2c(n1)N(Cc1cccnc1)CCN(C1CCOCC1)C2.O=C(O)C(F)(F)F.O=C(O)C(F)(F)F.O=C(O)C(F)(F)F,Percent Effect,"30 µM, 30.03 µM",-18.41%
COc1ccc(C2CN(c3nc(C)cc(C)n3)CCN2C(C)=O)cc1 (centres undefined),Percent Effect,"30.3 µM, […]",9.247%
CC1N(c2cnn(C)c2)C(=O)COC12CCN(c1ccccn1)CC2.O=C(O)C(F)(F)F (centres undefined),Percent Effect,"30.3 µM, […]",-14.53%
CN1CCCC[C@@H]2[C@H]1[C@@H](c1ccccc1)CCN2C(=O)c1ccccc1,Percent Effect,"30.3 µM, […]",97.59%
CN(C)C(=O)CN1CCc2ncnc(NC3CCC3)c2CC1.O=C(O)C(F)(F)F,Percent Effect,"30.3 µM, […]",-31.13%
C[C@@H]1CN(CCOc2ccc(Cl)cc2)CC[C@@]1(O)C1CCOCC1,Percent Effect,"30 µM, 30.03 µM",-42.79%
Cc1nnc2ccc(N3CCC(C(=O)Nc4nccs4)CC3)nn12,Percent Effect,"30 µM, 30.03 µM",0.472%
CC(C)OCCCN(Cc1ccncc1)Cc1cc(F)ccc1F.Cl,Percent Effect,"30.3 µM, […]",-3.291%
Cc1ccc2c(c1)nc1n2[C@@H](CNC(=O)c2cncnc2)COC1,Percent Effect,"30.3 µM, […]",-3.868%
CC(C)(C)c1cc(CN2C[C@H]3CC[C@@H]2CN(Cc2cscn2)C3)n[nH]1,Percent Effect,"30 µM, 30.03 µM",14.03%
O=C(C1=CCCC1)N1CCO[C@H]2[C@@H](Oc3ccccn3)CC[C@@H]21.O=C(O)C(F)(F)F,Percent Effect,"30 µM, 30.03 µM",21.55%
Cc1occc1C(=O)N1CCC2(CC1)CC(OCc1ccccn1)CO2.O=C(O)C(F)(F)F (centres undefined),Percent Effect,"30.3 µM, […]",-782.3%
COc1cc(C(=O)N(Cc2ccco2)C2CC2)cc2c1OCCO2,Percent Effect,"30 µM, 30.03 µM",51.93%
Cn1ncc2c(N3CCN4CCCCC4C3)nc(C3CCCC3)nc21 (centres undefined),Percent Effect,"30 µM, 30.03 µM",-37.34%
CN(Cc1cccnc1)C1CC2(CCN(Cc3ccccn3)CC2)C1.O=C(O)C(F)(F)F.O=C(O)C(F)(F)F.O=C(O)C(F)(F)F,Percent Effect,"30.3 µM, […]",-569.4%
Cc1ccc2nc(-c3nc4c([nH]3)CC(C)(C)CNC4=O)cn2c1,Percent Effect,"30 µM, 30.03 µM",106.8%
CN(C)c1ncc(-c2ccc(F)cc2)c(C2CNCCO2)n1.Cl (centres undefined),Percent Effect,"30.3 µM, […]",29.73%
O=C(NCCC1COc2ccccc2O1)c1ccc(-c2cn[nH]c2)nc1 (centres undefined),Percent Effect,"30 µM, 30.03 µM",81.06%
O=C(Nc1cc(CCC2CCN(CCO)CC2)ccn1)c1ccccn1,Percent Effect,"30.3 µM, […]",100.1%
Cc1cn2cc(-c3nc4c([nH]3)CCCNC4=O)nc2s1,Percent Effect,"30 µM, 30.03 µM",81.5%
Cc1cc(C(=O)N2CC[C@@H](N(C)C)[C@@H]2Cc2ccccc2)no1.O=C(O)C(F)(F)F,Percent Effect,"30.3 µM, […]",3.974%
CCN1CCN2CCCN(S(=O)(=O)c3cccc(F)c3)C2C1=O (centres undefined),Percent Effect,"30.3 µM, […]",65.65%
COc1ccc(C)cc1CN(Cc1nc(C)c(C)o1)C1CCN(C)C1 (centres undefined),Percent Effect,"30 µM, 30.03 µM",82.74%
CCN(CC)S(=O)(=O)c1ccc(CNC(=O)N2CCCCCC2)cc1,Percent Effect,"30 µM, 30.03 µM",27.66%
CCn1ncc2c1C(COCC1CC1)CN(C(=O)c1ccncn1)C2.O=C(O)C(F)(F)F (centres undefined),Percent Effect,"30 µM, 30.03 µM",-0.6882%
Cc1cc(N2CCC(N(C)C(=O)c3ccccc3F)CC2)nc(C)n1,Percent Effect,"30 µM, 30.03 µM",-12.35%
CC(NC(=O)Nc1nccs1)C(=O)NC1CCCC1 (centres undefined),Percent Effect,"30 µM, 30.03 µM",-0.2762%
CCC(CC)C(=O)N1CCc2nc(N3CCCC3)nc(C)c2CC1,Percent Effect,"30 µM, 30.03 µM",-41.54%
Cc1nnc(CN2CCCC(CCc3ccccc3C(F)(F)F)C2)o1 (centres undefined),Percent Effect,"30.3 µM, […]",32.35%
Cc1[nH]nc(CCC(=O)N2CCc3ncnc(NCCO)c3CC2)c1C,Percent Effect,"30 µM, 30.03 µM",-37%
Fc1ccc(N2CCCN(c3ccc(Cn4ccnc4)cn3)CC2)cc1,Percent Effect,"30 µM, 30.03 µM",-16.3%
CSc1ccc(C(CNC(C)=O)N2CCc3sccc3C2)cc1 (centres undefined),Percent Effect,"30.3 µM, […]",7.525%
CC(C)(C)C1CC(=O)Nc2c1cnn2Cc1ccco1 (centres undefined),Percent Effect,"30 µM, 30.03 µM",53.72%
CCN(CC1CCOC1)C(=O)c1ccc(N2CCOCC2)c(F)c1 (centres undefined),Percent Effect,"30.3 µM, […]",-9.543%
Cc1noc(C)c1C(=O)N1CC[C@]2(C[C@@H](OCc3cccnc3)CO2)C1.O=C(O)C(F)(F)F,Percent Effect,"30.3 µM, […]",-230.9%
COc1ccccc1OCCNS(=O)(=O)N1CCOCC1,Percent Effect,"30 µM, 30.03 µM",-16.37%
O=C(NCCSCc1cccs1)C1CCCN(C(=O)N2CCCC2)C1 (centres undefined),Percent Effect,"30 µM, 30.03 µM",-13.33%
O=C(NCCSCc1ccc(Br)s1)C1CCCN(C(=O)c2cccs2)C1 (centres undefined),Percent Effect,"30 µM, 30.03 µM",59.17%
O=C(NCCSCc1ccc(Br)s1)C1CCCN(c2cnccn2)C1 (centres undefined),Percent Effect,"30 µM, 30.03 µM",-0.7253%
COc1ccc(OCC(=O)NS(=O)(=O)c2ccc(Br)s2)cc1,Percent Effect,10 µM,-20.86%
Cc1ccc2c(n1)N(Cc1ccncc1)CCN(S(C)(=O)=O)C2.O=C(O)C(F)(F)F.O=C(O)C(F)(F)F,Percent Effect,"30 µM, 30.03 µM",-12.2%
COCCn1cc2c(n1)C(CNCc1ccsc1)OCC2.O=C(O)C(F)(F)F (centres undefined),Percent Effect,"30.3 µM, […]",-36.05%
Cc1cnc(CN(Cc2ccc(C#N)cc2F)C2CCN(C)C2)o1 (centres undefined),Percent Effect,"30 µM, 30.03 µM",-34.7%
CO[C@H]1CN(C(C)C)C[C@@H]1NC(=O)Nc1ccc2oc(C)cc2c1,Percent Effect,"30 µM, 30.03 µM",-77.41%
O=C(Nc1cccc(CN2CCOC2=O)c1)N1CCCC1,Percent Effect,"30 µM, 30.03 µM",-2.123%
CN(C)C[C@]12COC[C@H]1CN(Cc1ccc3c(c1)OCO3)C2.O=C(O)C(F)(F)F.O=C(O)C(F)(F)F,Percent Effect,"30.3 µM, […]",5.402%
